Reference: PubChem BioAssay AID686978 (National Center for Advancing Translational Sciences (NCATS), 2013)
About 64,000 (15%) of roughly 420,000 compounds were called active. Inconclusive results (about 27%) are left out. Not all results are given here. Unmarked numbers belong to inactive results. The call rests on the fitted dose curve; in most records, active means well fitted inhibition curve with a large enough effect; inconclusive means small, poorly fitted or top-dose-only effect; inactive means flat fitted curve, though single readings scatter.
On the % scale 0 is the no-effect control and ±100 the full control effect; potency means the concentration at half of the fitted maximal effect.

Assay: qHTS for Inhibitors of human tyrosyl-DNA phosphodiesterase 1 (TDP1): qHTS in cells in absence of CPT; further: nearly all actives have a fitted effect of over 55% in size
Settings: DT40 Tdp1-/- hTDP1 cells, no CPT, ATP luminescence, 48 h; activity change, negative = growth inhibition: at 46.2 µM (top of the series)
Summary of the method: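 Stably hTDP1-transfected Tdp1-null chicken DT40 cells were treated with library compounds minus camptothecin and grown for at least 48 hr at 37 °C, after which cellular ATP was quantified by luminescence.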
With `O=C(COC(=O)C1CCCCC1)Nc1ccc([N+](=O)[O-])cc1` the “activity change, negative = growth inhibition” value was -8.96%. With `Cc1onc(C(=O)NN)c1C(=O)N1CCN(C(c2ccccc2)c2ccccc2)CC1` the “activity change, negative = growth inhibition” value was -18.3%. For `O=C(NCC(F)(F)F)Nc1nnc(C(F)(F)F)s1`, the “activity change, negative = growth inhibition” value was -29.8%. With `Cc1ccc(S(=O)(=O)n2cccc2CO)cc1` the “activity change, negative = growth inhibition” value was -3.56%. For `O=C(CN1CCN(c2ccc(F)cc2)CC1)Nc1ccccc1`, the “activity change, negative = growth inhibition” value was 6.29%. In the case of `Cc1ccc(C(=O)N2CCCC(c3ccccc3)=N2)cc1`, the “activity change, negative = growth inhibition” value is reported as -9.77%. In the case of `COc1ccc(C2OC(CCc3ccccc3)Cc3[nH]c(=S)[nH]c(=O)c32)cc1` (stereo unspecified), the Potency is reported as 18.4 µM (active). For `CCOC(=O)C(=O)C1C(=O)Nc2ccccc21` (stereo unspecified), the “activity change, negative = growth inhibition” value was 5.01%. With `O=S1(=O)CCC(NC(=S)SCc2ccccc2Br)C1` (stereo unspecified) the Potency was 18.4 µM (active). In the case of `Cc1ccc(-c2cc(N)on2)cc1`, the “activity change, negative = growth inhibition” value is reported as -6.95%. With `Cc1ccc(S(=O)(=O)N2[C@@H](c3cccc(Cl)c3)C(C(=O)O)=CC[C@H]2c2ccc(Cl)c(Cl)c2)cc1` the “activity change, negative = growth inhibition” value was -23.6%. In the case of `CC(C)Nc1ncnc2c1nnn2Cc1ccccc1`, the “activity change, negative = growth inhibition” value is reported as -22.2%. With `O=c1c(-c2cc(F)cc(F)c2)nc2cnc(Oc3ccccc3)nc2n1C[C@H]1CCCO1` the “activity change, negative = growth inhibition” value was -3.79%. With `CCC(Oc1ccccc1C)C(=O)Nc1ccc(S(=O)(=O)Nc2cc(C)on2)cc1` (stereo unspecified) the “activity change, negative = growth inhibition” value was -6.61%. In the case of `Cc1ccc(-c2onc(C)c2C)cc1S(=O)(=O)Nc1ccccn1`, the “activity change, negative = growth inhibition” value is reported as -25.3%. For `COc1ccccc1-c1nc(N2CCN(C)CC2)c2ccccc2n1`, the “activity change, negative = growth inhibition” value was 7.74%. With `COc1ccccc1-c1cc2nc(NCc3cccc(Cl)c3)ccn2n1` the Potency was 18.4 µM (active). With `CCc1cccc(CC)c1NC(=O)Cn1c(=O)c(-c2cc(C)ccc2NC(C)=O)nc2ccccc21` the “activity change, negative = growth inhibition” value was 1.16%. For `O=C(c1cccnc1)N(Cc1ccccc1)C(=O)c1cccnc1`, the “activity change, negative = growth inhibition” value was -1.78%. With `Cc1cccc(-c2c(NC(=O)c3ccco3)oc3ccc(Cl)cc3c2=O)c1` the Potency was 25.9 µM (active). With `Cc1cc(Br)ccc1NC(=S)NC1CCCC1` the “activity change, negative = growth inhibition” value was -20.4%. In the case of `COc1ccc(OCCCn2c(C)nc3cc(C)c(C)cc32)cc1`, the Potency is reported as 10.3 µM (active). With `c1ccc(Nc2n[nH]nc2-c2ccccc2)cc1` the “activity change, negative = growth inhibition” value was -6.64%. With `Cc1ccc(S(=O)(=O)NCCCn2ccnc2)cc1C(=O)NC(C)C` the “activity change, negative = growth inhibition” value was -5.17%. For `Cc1cnc(NC(=O)C2CCCC2)s1`, the “activity change, negative = growth inhibition” value was -8.92%. With `COc1ccc(NC(=O)CN(C)C(=O)c2ccc(NC3CC3)c([N+](=O)[O-])c2)cc1` the “activity change, negative = growth inhibition” value was -4.51%. In the case of `C#CCNc1ccc(C(=O)OCC)cc1`, the “activity change, negative = growth inhibition” value is reported as -31.1%. In the case of `O=C(N/N=C/c1ccc([N+](=O)[O-])o1)c1cccc(S(=O)(=O)N2CCOCC2)c1`, the Potency is reported as 18.4 µM (active). With `CC(C)OC(=O)c1ccc(NCc2cc(O)ccc2O)cc1Cl` the Potency was 2.59 µM (active). With `CC(C)(C)C(=O)NCCCNc1ccc([N+](=O)[O-])cc1` the “activity change, negative = growth inhibition” value was -0.828%. In the case of `COC(=O)C1=CN(Cc2ccc(OC)cc2)C=C(C(=O)OC)C1c1ccc(O)c(OC)c1`, the “activity change, negative = growth inhibition” value is reported as -89.4%. For `CCCCC(=O)Nc1nc(C)c(-c2csc(Nc3ccc(Cl)cc3)n2)s1`, the Potency was 23.1 µM (active). With `O=C(CSC1=NCCS1)Nc1nc(-c2ccccc2)cs1` the “activity change, negative = growth inhibition” value was -21.5%. With `N#C/C(C(=O)N1CCOCC1)=C1/SC(Cc2ccc(F)cc2)C(=O)N1c1ccccc1` (stereo unspecified) the “activity change, negative = growth inhibition” value was 5.03%. For `OC(c1cc(Cl)cc(Cl)c1)c1ncc(-c2ccccc2C(F)(F)F)[nH]1` (stereo unspecified), the “activity change, negative = growth inhibition” value was -29.3%. For `Cc1cc(C)nc(SCc2nnc(SCC(=O)Nc3ncc(C)s3)n2Cc2ccco2)n1`, the “activity change, negative = growth inhibition” value was -21.5%. With `Cc1oc2c(C)c3oc(=O)c(CC(=O)N[C@@H](CC(C)C)C(=O)N[C@@H](Cc4ccccc4)C(=O)O)c(C)c3cc2c1C` the “activity change, negative = growth inhibition” value was 4.05%. In the case of `COc1ccccc1C(=O)CSc1cccc[n+]1[O-]`, the “activity change, negative = growth inhibition” value is reported as -0.265%. For `CCCN(CCC)CCNC(=O)c1ccc2c(c1)NC(=O)C(CS(=O)(=O)Cc1cccc(Br)c1)N2` (stereo unspecified), the “activity change, negative = growth inhibition” value was -13.6%. For `COc1ccc(C2c3c(C)nn(-c4ccccc4)c3NC(=O)N2c2ccccc2)cc1` (stereo unspecified), the “activity change, negative = growth inhibition” value was -26.9%. For `Cn1cc(CN2CCCCC2c2ccccn2)c(-c2ccc3c(c2)OCCO3)n1` (stereo unspecified), the “activity change, negative = growth inhibition” value was -11.7%. With `Cc1ccc(C(C[N+](=O)[O-])c2c(C)cc3ccccn23)cc1` (stereo unspecified) the Potency was 16.4 µM (active). In the case of `N#Cc1cc([N+](=O)[O-])ccc1NC(=O)COC(=O)c1cnccn1`, the “activity change, negative = growth inhibition” value is reported as -19.1%. In the case of `Cc1ccccc1C1CC(c2cccs2)=NN1S(C)(=O)=O` (stereo unspecified), the “activity change, negative = growth inhibition” value is reported as -7.12%. In the case of `CNS(=O)(=O)c1ccc(N2CCCC2=O)c([N+](=O)[O-])c1`, the “activity change, negative = growth inhibition” value is reported as -18.6%. For `O=c1ccc2c(-c3ccccc3S(=O)(=O)O)c3ccc(O)c(O)c3oc-2c1O`, the Potency was 11.6 µM (active). For `Cc1ccc(NC(=O)C(=O)NCc2ccco2)c(C)c1`, the “activity change, negative = growth inhibition” value was -25.9%. For `Cc1cc(NC(=O)COn2nnc3ccccc32)no1`, the “activity change, negative = growth inhibition” value was -17.8%. With `CCOc1ccc(CCNC(=O)COC(=O)C2CCN(c3ccc(C(F)(F)F)cn3)CC2)cc1OCC` the “activity change, negative = growth inhibition” value was -27.3%. With `Cc1ccc(Cl)cc1NC(=O)C(C)n1nnc2sc(-c3ccccc3)cc2c1=O` (stereo unspecified) the “activity change, negative = growth inhibition” value was -17.6%. For `O=C(O)c1n[nH]nc1-c1ccccc1`, the “activity change, negative = growth inhibition” value was 0.0814%. With `Cc1cccc(-n2c(SCC(=O)Nc3cccc(S(=O)(=O)NC4=NCCCCC4)c3)nc3ccccc3c2=O)c1C` the Potency was 16.4 µM (active). With `Cc1ccc(C2=C/C(=C\c3cccnc3)C(=O)O2)cc1` the “activity change, negative = growth inhibition” value was 1.52%. In the case of `COc1ccc(CCC(=O)c2c(O)cc(OC3OC(CO)C(O)C(O)C3O[C@@H]3OC(C)C(O)C(O)C3O)cc2O)cc1O` (stereo partly specified), the “activity change, negative = growth inhibition” value is reported as -8.37%. For `CC12CCCCC1=CC(=O)CC2` (stereo unspecified), the “activity change, negative = growth inhibition” value was -2.63%. With `O=C(CN1C(=O)NC2(CCCCCC2)C1=O)NCc1ccc(F)cc1` the “activity change, negative = growth inhibition” value was 3.82%. In the case of `CCOc1ccc(S(=O)(=O)NCC2CCCO2)cc1` (stereo unspecified), the “activity change, negative = growth inhibition” value is reported as -16%. For `Cc1ccc(C(CNC(=O)Nc2ccccc2)N2CCN(C)CC2)cc1` (stereo unspecified), the “activity change, negative = growth inhibition” value was 24.7%. With `Cc1cc(C)nc(SCC(=O)c2ccc(Cl)cc2)n1` the “activity change, negative = growth inhibition” value was -20.5%. With `O=C(c1ccc(Oc2ccc(Cl)cc2)c([N+](=O)[O-])c1)N1CCCC1` the Potency was 14.6 µM (active). With `O=C(N/N=C/c1ccccc1O)/C(=C/c1ccccc1)CCO` the Potency was 5.17 µM (active). In the case of `C/C(=N/NC(=O)CN1CCN(S(=O)(=O)c2ccc(Br)cc2)CC1)c1ccncc1`, the “activity change, negative = growth inhibition” value is reported as -17.6%. For `Cc1cc(NC(=O)CSc2nc3ccccc3n2CC(C)C)no1`, the “activity change, negative = growth inhibition” value was -4.04%. In the case of `C/C(=N\Nc1ccccc1)c1cccs1`, the “activity change, negative = growth inhibition” value is reported as -19.2%. For `C=CCNC(=O)c1ccccc1NC(=O)c1ccc(Cl)c(S(=O)(=O)Nc2cccc(C)c2C)c1`, the Potency was 16.4 µM (active). In the case of `O=S(=O)(c1cccc(-c2nnc3n2CCCCC3)c1)N1CCOCC1`, the “activity change, negative = growth inhibition” value is reported as -7.8%.
